CYP2C19 activ = activators of human cytochrome P450 2C19; P33261; recombinant CYP2C19, luciferin-H EGE luminescence; active compounds read high; 0 = fully inhibited enzyme, 1 = untreated enzyme; activation factor at 5 µM; 96,000 tested, under 10 active; AID 1025;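 active = activation factor of at least 2 at 5 µM in the primary screen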;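 also: 0 = wells with 2.5 mM tranylcypromine and 1 = vehicle-only wells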
CYP2C9 inhib = human CYP2C9 inhibition. P11712. CYP2C9 Supersomes, luciferin-H conversion, luminescence. inhibition, % at 5 µM. 96,000 tested, 20% active;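 active = blocking of liver enzyme CYP2C9 beyond about 50% at 5 µM, limit read from the data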
Target sequence (P11712 whole entry, looked up): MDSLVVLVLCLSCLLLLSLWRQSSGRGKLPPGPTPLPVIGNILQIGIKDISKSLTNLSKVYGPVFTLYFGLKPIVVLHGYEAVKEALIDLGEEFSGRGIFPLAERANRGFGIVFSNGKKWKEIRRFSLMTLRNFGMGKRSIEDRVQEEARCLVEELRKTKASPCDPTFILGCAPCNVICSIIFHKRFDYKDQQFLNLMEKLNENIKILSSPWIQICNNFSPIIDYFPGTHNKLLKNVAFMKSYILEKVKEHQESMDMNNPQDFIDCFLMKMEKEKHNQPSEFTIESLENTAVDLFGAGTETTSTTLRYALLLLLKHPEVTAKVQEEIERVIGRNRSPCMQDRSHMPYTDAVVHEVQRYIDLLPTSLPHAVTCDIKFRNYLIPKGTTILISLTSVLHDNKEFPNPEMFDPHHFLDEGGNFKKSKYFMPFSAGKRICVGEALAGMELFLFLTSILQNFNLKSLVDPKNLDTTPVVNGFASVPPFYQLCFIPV
sEH inhibitor = inhibitors of human soluble epoxide hydrolase. 91,000 tested, 0.34% active. inhibition, % at 2 µM. recombinant human sEH enzymatic activity assay. AID 707. P34913; in the data active = inhibition above about 80%
CYP2C19 inhib = human CYP2C19 inhibition | P33261 | CYP2C19 Supersomes, luciferin-H EGE luminescence, 30 min | inhibition, % at 5 µM | 96,000 tested, 21% active | AID 778;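 active = CYP2C19 inhibition above a set limit at 5 µM in the primary screen, cut at about 50% in these data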;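 also: plate controls were negative control wells for no effect and 2.5 mM tranylcypromine positive control for full effect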
CYP2C9 activ = activators of human CYP2C9 | AID 1024 | 96,000 tested, 1.4% active | recombinant CYP2C9, luciferin-H conversion, luminescence; active compounds read high; factor 1 = untreated enzyme, 0 = blocked | activation factor at 5 µM;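 active = activation factor of 2 or more for CYP2C9 at a 5 µM dose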;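 also: 0 = sulfaphenazole-blocked wells and 1 = vehicle-only wells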
sEH activator = activators of human soluble epoxide hydrolase. purified human sEH enzymatic activity, activator screen. activation, % at 2 µM. 91,000 tested, 0.04% active. P34913. AID 717; in the data active = activation above about 37%
Active calls of the source: *; nt = not tested or not shown. Sampled rows, rich in hits. Any-hit rate of the full collection: about 27%.

SMILES	CYP2C19 activ	CYP2C9 inhib	sEH inhibitor	CYP2C19 inhib	CYP2C9 activ	sEH activator
O=C(Nc1c2c(nn1-c1ccc(F)cc1)CS(=O)(=O)C2)C12CC3CC(CC(C3)C1)C2	0.9	13	-17	14	0.9	18
Cc1ccc(C(CC(=O)O)C2CCOC(C)(C)C2)cc1 (stereo unspecified)	1	-15	1	-3	1.1	-4
O=C(Cn1cnc2c(cnn2-c2ccc(Cl)cc2)c1=O)NCC1CCCO1 (stereo unspecified)	1	8	7	0	0.9	-9
COc1ccc(OCCCSc2ncccn2)cc1	0.4	22	-13	64*	0.8	13
CN1C(=O)c2oc3ccc(Br)cc3c(=O)c2C1c1ccncc1 (stereo unspecified)	0.8	44	nt	18	0.6	nt
Cc1cccc(Cn2c(=O)c3c(nc4n3CCCN4Cc3ccccc3)n(C)c2=O)c1	0.9	48	-2	12	0.5	3
CC(Oc1ccc(Cl)cc1Cl)C(=O)Nn1cnnc1 (stereo unspecified)	nt	nt	-2	nt	nt	7
CCOc1cc2[nH]c(=S)n(CCC(=O)NCc3ccc(OC)cc3)c(=O)c2cc1OCC	1	73*	11	3	0.3	-8
CSc1ccc(S(=O)(=O)NCc2ccc(C)cc2)cc1	0.1	-62	-7	95*	1.6	3
N#Cc1nc(Cc2cccc3ccccc23)oc1NCc1ccc(F)cc1	0.5	90*	8	52*	0.1	-10
CC1=CC(C)(C)N2C(=O)C3(C(C#N)=C(N)Oc4cc(O)ccc43)c3c(C)c(C)cc1c32 (stereo unspecified)	0.1	94*	2	89*	0.1	-1
O=C(CSc1nc2ccccc2[nH]1)Nc1ccccc1F	0.4	84*	6	64*	0.2	-5
Cc1c(S(=O)(=O)N2CCOCC2)c(=O)n(C)c(=O)n1C	0.9	1	11	10	1	-9
Cc1cc(C)c(C#N)c(N2CCCC2)n1	0.9	-34	11	14	1.3	-12
Oc1ccc(N2CCN(C(c3cccs3)c3nnnn3CCc3ccccc3)CC2)cc1 (stereo unspecified)	1.1	27	12	-12	0.7	-14
CCOC(=O)Cn1nc(-c2ccc(Cl)cc2)cc1N	0.3	25	-3	74*	0.7	4
CCCCSc1nc(C)c(C(C)=O)cc1C#N	0.7	29	15	35	0.7	-15
CCOC(=O)c1cc(CNC(=O)c2c(C)oc3c2CCCC3)c(C)o1	0.8	18	1	16	0.8	-3
CC1(C(=O)N(CC(=O)NC2CCCC2)Cc2ccco2)CC(=O)N=C2C=CC=CN21 (stereo unspecified)	1.1	-8	nt	-5	1.1	nt
Cc1cccc2cc(CN(Cc3ccco3)C(=O)NC3CCCCC3)c(=O)[nH]c12	0.3	74*	16	70*	0.3	-16
COc1ccc(N/C(N)=N/c2nc(CSc3ccc(C)cc3)cc(=O)[nH]2)cc1	0.6	29	0	37	0.7	0
O=S(=O)(c1ccc(OCC(O)CN2CCN(c3ccccc3O)CC2)cc1)N1CCOCC1 (stereo unspecified)	0.8	54*	4	24	0.5	-5
Cc1ccccc1NC(=O)c1sc(Cl)nc1-c1ccccc1	0.4	44	10	61*	0.6	-8
CC1CCCCC1NC(=O)COC(=O)c1ccc(N(C)C)cc1 (stereo unspecified)	0.1	41	28	91*	0.6	-27
COc1ccc(C2C(C(=O)NCCN3CCOCC3)c3ccccc3C(=O)N2C)cc1OC (stereo unspecified)	1.1	14	3	-7	0.9	-3
SMILES	CYP2C19 activ	CYP2C9 inhib	sEH inhibitor	CYP2C19 inhib	CYP2C9 activ	sEH activator
O=C(C1CC1)N1CCc2cc(Br)cc(S(=O)(=O)NCCN3CCOCC3)c21	0.9	22	nt	8	0.8	nt
CCCS(=O)(=O)n1nc(-c2ccc(Br)cc2)cc1N	0.3	86*	nt	68*	0.1	nt
C=CCn1c(C(CCC(C)C)CC(C)(C)O)n[nH]c1=S (stereo unspecified)	0.3	23	10	73*	0.8	-8
COC(=O)CN(C#N)c1nc(OC)nc(N(C)C)n1	0.9	-15	8	14	1.2	-8
Cc1n[nH]c(C)c1S(=O)(=O)N(CC(=O)NC1CCCC1)c1ccc(C(C)C)cc1	0.4	75*	4	61*	0.3	-2
O=C(CCC1CCCC1)Nc1ccc(Br)cn1	0.7	27	23	28	0.7	-20
CCCCSC(=O)Nc1ccccc1	0.7	12	nt	31	0.9	nt
O=C(c1cccc(COCC(F)(F)C(F)F)c1)N1CCN(c2ccccc2)CC1	0.5	36	16	46	0.6	-11
O=C(O)CSc1ncnc2c1oc1ccccc12	1	6	3	1	0.9	-5
CC(CCc1ccco1)NC(=O)Cn1ncc2c1-c1ccccc1OC2 (stereo unspecified)	0.2	67*	-19	80*	0.3	19
CC1=C(C(=O)NC2CCCC(C)C2C)C2(CCCCC2)OC1=O (stereo unspecified)	0.8	10	2	18	0.9	-2
Cc1ccc(C(=O)O)cc1N1C(=O)c2cccc3cc(Br)cc(c23)C1=O	0.9	7	-10	12	0.9	11
COc1ccc(CN(C)C(=O)COC(=O)c2ccc3c(c2)OCO3)cc1OC	0.7	61*	-12	32	0.4	9
Nc1cccc(C(=O)Nc2ccccc2Cl)c1	0.9	-10	6	6	1.1	-5
Cc1c(C)c2ccc(OCc3ccc(C(=O)O)o3)c(C)c2oc1=O	1	21	-4	1	0.8	5
COc1ccc(C)cc1NC(=O)c1nnn(CCc2ccccc2)c1N	0.9	-23	nt	8	1.2	nt
Cc1cc(OCCCn2ccnc2)cc(C)c1Cl	0	97*	nt	100*	0	nt
O=C1Nc2ccc(S(=O)(=O)N3CCCC3)c3ccc(S(=O)(=O)N4CCCC4)c1c23	1.1	-6	-4	-7	1.1	7
Cc1nc(Nc2ccc3c(c2)OCCO3)c2oc3ccccc3c2n1	0.1	76*	-4	85*	0.2	6
COc1ccc(C2C(C#N)=C(N)Oc3cc4c(cc32)OCO4)cc1 (stereo unspecified)	0.1	87*	2	87*	0.1	3
Cc1ccc2nc(-c3ccccc3)cn2c1	0.2	48	-7	81*	0.5	5
O=C(NCCn1ccc2ccccc21)c1ccc(S(=O)(=O)N2CCCCC2)cc1	0.8	56*	nt	17	0.4	nt
Cc1ccc(OCc2ccc(C(=O)N3CCOCC3)cc2)cc1C	0.3	-50	4	71*	1.5	-1
O=c1c2ccccc2ncn1CCCSc1ccccc1	0.2	39	42	78*	0.6	-44
Cc1cc(C(=O)CSc2nc(N)cc(N)n2)c(C)n1CCc1ccc(F)cc1	0.2	53*	4	76*	0.5	-4

Source: PubChem BioAssay (several laboratories)
